# Data as given in PubChem BioAssay AID1053126 (Broad Institute, 2014).
# Measured potencies and affinities stand elsewhere. Active and inactive are the calls of the source.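 Rule for the calls: active = cell killing with a fitted half-effect concentration at or below twice the top valid dose; inconclusive = flat curve with 30 to 70 percent drop, or poor fit; inactive = the rest.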
# Test: viability loss in HEK293T kidney cells – cell-based, ATP luminescence, cherry-pick, set 6, cytotoxicity control, dose response (AID 1053126)
# Conditions: CellTiter-Glo ATP luminescence, 72 h; series mostly up to 26 µM
row,SMILES,outcome
1,COCCNC(=S)N/N=C/c1ccc(-c2ccc([N+](=O)[O-])cc2)o1,inactive
2,CCN(CC)CCNC(=O)c1sc2nc(-c3ccccc3)cn2c1C,inactive
3,Nc1cccc2c1C(=O)N(c1ccccc1)C2=O,inactive
4,Cc1cc(OC(=O)c2ccccc2Cl)ccc1N1C(=O)CCC1=O,inactive
5,CCOC1=NN(c2ncc(C(F)(F)F)cc2Cl)C(=O)C1,inactive
6,CCCOc1ccc(NC(=O)c2c(-c3ccccc3)noc2C)cc1,inactive
7,Cc1ccc(-n2nnnc2CNC(=O)C(=O)c2c[nH]c3ccccc23)cc1C,inactive
8,CCC(C)n1c(=N)c(C#N)cc2c(=O)n3cccc(C)c3nc21 (stereo not drawn),inactive
9,O=C(C1=NN(c2ccccc2)C2C(=O)N(c3ccccc3)C(=O)C12)c1ccccc1 (stereo not drawn),inactive
10,Cc1nc2ccccc2c2oc(C(=O)NCCCN3CCC(C)CC3)cc12,inactive
11,CCCOc1ccccc1/C=C1\SC(N)=NC1=O,inactive
12,CCC(C)n1c(=N)c(C#N)cc2c(=O)n3cc(C)ccc3nc21 (stereo not drawn),inactive
13,CC(=O)OC[C@@H]1CN(Cc2ccccc2)C[C@H](n2cnc3c(N(C)C(C)C)ncnc32)O1,inactive
14,Cc1cccn2c(=O)c3cc(C(N)=S)c(=N)n(CCCOC(C)C)c3nc12,inactive
15,Cc1cc(-n2c(=O)c(C#N)cc3c(=O)n4ccccc4nc32)no1,inactive
16,O=C(O)c1ccc(N/N=C/c2ccc(-c3ccccc3Cl)o2)cc1,inactive
17,O=C(Cn1ccc([N+](=O)[O-])n1)N1CCCCCC1,inactive
18,O=C(CCCn1c(=O)c2sccc2n(Cc2cc(=O)n3ccccc3n2)c1=O)NCc1ccco1,inactive
19,CCOc1ccc2nc(NCCNC(=O)CC)c(C#N)cc2c1,inactive

row,SMILES,outcome
1,CCOC(=O)c1cc(-c2ccccc2)sc1NC(=O)CSc1nnc(N)s1,inactive
2,CCOc1ccccc1N=c1oc2cc(O)ccc2cc1C(=O)NCC1CCCO1 (stereo not drawn),inactive
3,O=C(Cc1csc(-c2ccccc2)n1)NCc1ccccc1F,inactive
4,Cc1cc(-n2c(=O)c(C#N)cc3c(=O)n4cccc(C)c4nc32)no1,inactive
5,O=C(c1ccc(F)cc1)C1CCN(C(=O)Nc2ccccc2Cl)CC1,inactive
6,CCC(Sc1nc(N)c(NC(=O)c2ccc(OC)cc2)c(=O)[nH]1)C(=O)O (stereo not drawn),inactive
7,O=C(O)C1=CC[C@@H](c2ccc(Cl)cc2)N(S(=O)(=O)c2ccc(Cl)cc2)[C@H]1c1ccc(F)cc1,inactive
8,CC(=O)c1cc2ccc(O)cc2oc1=O,inactive
9,COc1c(Cl)cc(-c2noc(C)c2C(=O)NCc2ccc3c(c2)OCO3)cc1Cl,inactive
10,CCNC(=O)c1cc2c(=O)n3cccc(C)c3nc2n(Cc2ccc(C)cc2)c1=N,inactive
11,O=C(O)c1ccc(-c2ccc(/C=C3\NC(=O)N(Cc4ccc(Cl)cc4)C3=O)o2)cc1,inactive
12,CCOC(=O)c1cc2c(=O)n3ccccc3nc2n(Cc2ccc(Cl)cc2)c1=N,inactive
13,Cc1oc(/N=C/c2ccc(F)cc2)c(C#N)c1C,inactive
14,O=c1[nH]c2ccccc2nc1/C=C/c1ccccc1,inactive
15,Cc1ccc(S(=O)(=O)c2cc3c(=O)n4ccccc4nc3n(C)c2=N)cc1,inactive
16,Cc1c(C(=O)NCc2ccc3c(c2)OCCO3)sc(=O)n1Cc1ccccc1F,inactive
17,O=[N+]([O-])c1cccc(-c2n[nH]c(=S)n2-c2ccc(Br)cc2)c1,inactive
18,COc1cc(C(=O)OCC(C)=O)cc(NC(=O)c2ccco2)c1OC,inactive
19,CCN(CC)CCN1C2=C(C(=O)CC(C)(C)C2)C(c2cccc(F)c2)C2=C1CC(C)(C)CC2=O,inactive
